PubChem BioAssay AID1159580 (chemical genetic matrix, 2015)
Hit rate of the full screen: of about 5,500 compounds, about 2,000 (36%) were called active. About 18% were inconclusive and are not listed. Rule as the data show it: active = normalized growth mostly below about 0.91 (no sharp cut-off); inconclusive = no clear call, values can overlap the other calls; inactive = mostly above about 0.92. The list shows a part of the results.

Assay: chemical genetic growth profiling, strain panel (AID 1159580);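 also: tested at 20 µM; growth read once vehicle control cultures reached saturation at 30 °C; 1 = growth at the plate median or of vehicle wells; lower values mean less growth of the strain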
Conditions: S. cerevisiae deletion strains, growth OD

Measured: normalized growth

S=C(S)N1CCCC1
inactive: locus YAL040C, strain CLN3, active compounds read low 1 | locus YER002W, strain NOP16, active compounds read low 0.992 | locus YGR078C, strain PAC10, active compounds read low 0.977 | locus YNL175C, strain NOP13, active compounds read low 0.98 | locus YNL224C, strain SQS1, active compounds read low 0.966 | locus YNL322C, strain KRE1, active compounds read low 0.916
active: locus YAL013W, strain DEP1, active compounds read low 0.676 | locus YDR150W, strain NUM1, active compounds read low 0.634 | locus YDR363W, strain ESC2, active compounds read low 0.804 | locus YJR075W, strain HOC1, active compounds read low 0.52 | locus YNL197C, strain WHI3, active compounds read low 0.409 | locus YOR083W, strain WHI5 (second series), active compounds read low 0.175 | locus YPL055C, strain LGE1, active compounds read low 0.454 | locus YPL241C, strain CIN2, active compounds read low 0.943

Fc1ccc(Nc2nc(-c3ccc(F)c(F)c3)cs2)c(F)c1
active: locus YAR019C, strain CDC15, active compounds read low 0.14 | locus YBL105C, strain PKC1, active compounds read low 0.104 | locus YBR135W, strain CKS1, active compounds read low 0.0961 | locus YBR136W, strain MEC1, active compounds read low 0.0962 | locus YBR160W, strain CDC28, active compounds read low 0.12 | locus YDL017W, strain CDC7, active compounds read low 0.128 | locus YDL028C, strain MPS1, active compounds read low 0.104 | locus YDL101C, strain DUN1, active compounds read low 0.282 | locus YDL108W, strain KIN28, active compounds read low 0.132 | locus YDL132W, strain cdc53, active compounds read low 0.0939 | locus YDL214C, strain PRR2, active compounds read low 0.182 | locus YDR052C, strain DBF4, active compounds read low 0.181 | locus YDR054C, strain cdc34, active compounds read low 0.094 | locus YDR226W, strain ADK1, active compounds read low 0.107 | locus YDR477W, strain SNF1, active compounds read low 0.102 | locus YER123W, strain YCK3, active compounds read low 0.173 | locus YER133W, strain GLC7, active compounds read low 0.17 | locus YFL009W, strain cdc4, active compounds read low 0.0952 | locus YFL029C, strain CAK1, active compounds read low 0.0895 | locus YFR003C, strain YPI1, active compounds read low 0.105 | locus YFR019W, strain FAB1, active compounds read low 0.102 | locus YFR028C, strain CDC14, active compounds read low 0.0972 | locus YGR040W, strain KSS1, active compounds read low 0.102 | locus YGR052W, strain FMP48, active compounds read low 0.144 | locus YGR092W, strain DBF2, active compounds read low 0.11 | locus YHR030C, strain SLT2, active compounds read low 0.141 | locus YHR079C, strain IRE1, active compounds read low 0.158 | locus YHR082C, strain KSP1, active compounds read low 0.155 | locus YHR205W, strain SCH9, active compounds read low 0.000718 | locus YIL147C, strain SLN1, active compounds read low 0.133 | locus YJL095W, strain BCK1, active compounds read low 0.133 | locus YJL128C, strain PBS2, active compounds read low 0.0972 | locus YJL157C, strain FAR1, active compounds read low 0.199 | locus YJR016C, strain ILV3, active compounds read low 0.0878 | locus YJR066W, strain TOR1 (second series), active compounds read low 0.0987 | locus YJR066W, strain TOR1, active compounds read low 0.111 | locus YKL048C, strain ELM1, active compounds read low 0.145 | locus YKL067W, strain YNK1, active compounds read low 0.182 | locus YKL101W, strain HSL1, active compounds read low 0.132 | locus YKL193C, strain SDS22, active compounds read low 0.0966 | locus YKL203C, strain TOR2, active compounds read low 0.104 | locus YLR113W, strain HOG1, active compounds read low 0.189 | locus YLR133W, strain CKI1, active compounds read low 0.0955 | locus YLR403W, strain SFP1, active compounds read low 0.0012 | locus YML070W, strain DAK1, active compounds read low 0.113 | locus YMR001C, strain CDC5, active compounds read low 0.0929 | locus YMR205C, strain PFK2 (second series), active compounds read low 0.0941 | locus YMR277W, strain FCP1, active compounds read low 0.0934 | locus YNL006W, strain LST8, active compounds read low 0.106 | locus YNL020C, strain ARK1, active compounds read low 0.107 | locus YNL161W, strain CBK1, active compounds read low 0.475 | locus YNL183C, strain NPR1, active compounds read low 0.155 | locus YNL207W, strain RIO2, active compounds read low 0.114 | locus YNL222W, strain SSU72, active compounds read low 0.101 | locus YNL307C, strain MCK1 (second series), active compounds read low 0.117 | locus YOL078W, strain AVO1, active compounds read low 0.092 | locus YOL136C, strain PFK27, active compounds read low 0.197 | locus YOR061W, strain CKA2, active compounds read low 0.102 | locus YOR119C, strain RIO1, active compounds read low 0.107 | locus YOR231W, strain MKK1, active compounds read low 0.169 | locus YOR329C, strain SCD5, active compounds read low 0.117 | locus YPL031C, strain PHO85, active compounds read low 0.114 | locus YPL153C, strain RAD53, active compounds read low 0.116 | locus YPL204W, strain HRR25, active compounds read low 0.104 | locus YPL209C, strain IPL1, active compounds read low 0.0912 | locus YPL256C, strain CLN2, active compounds read low 0.179 | locus YPR025C, strain CCL1, active compounds read low 0.0957 | locus YPR106W, strain ISR1, active compounds read low 0.099 | locus YPR111W, strain DBF20, active compounds read low 0.101 | strain NNK1, active compounds read low 0.114 | strain TSCII, active compounds read low 0.106
